Test results published in PubChem BioAssay AID828 (The Scripps Research Institute Molecular Screening Center, 2007).
Among all 140,000 compounds or so, about 550 (0.39%) were called active. Rule as the data show it: active = inhibition above about 27%; inactive = the rest. Only a selection was taken, and actives are over-represented in it overall.

What follows are compounds tested against Galanin receptor type 2 (Homo sapiens) (UniProt O43603) (assay: GALR2 antagonists in receptor-expressing cells, primary screen (AID 828;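 also: cells stimulated with galanin 1-16 at roughly its EC80; 0% = agonist challenge control and 100% = basal control without agonist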)). Settings: antagonist mode, at 4 µM, active compounds read high.
Galanin receptor type 2 (Homo sapiens), sequence (O43603 whole entry, looked up): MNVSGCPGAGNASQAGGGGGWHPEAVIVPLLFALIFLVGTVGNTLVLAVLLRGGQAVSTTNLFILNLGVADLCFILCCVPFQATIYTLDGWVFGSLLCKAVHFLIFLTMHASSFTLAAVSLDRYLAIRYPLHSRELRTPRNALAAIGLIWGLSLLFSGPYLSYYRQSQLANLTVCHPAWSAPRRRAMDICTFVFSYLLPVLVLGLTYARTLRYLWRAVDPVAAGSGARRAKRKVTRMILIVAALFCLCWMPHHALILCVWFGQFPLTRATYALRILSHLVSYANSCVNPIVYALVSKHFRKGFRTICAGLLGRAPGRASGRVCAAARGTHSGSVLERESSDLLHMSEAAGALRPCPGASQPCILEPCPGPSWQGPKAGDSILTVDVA

inhibition, inactive:
CC1CCc2sc(C(=O)N/N=C/C3CCCCC3)cc2C1 (stereo unspecified) -7.82%
COc1ccc(C)cc1S(=O)(=O)N(CC(=O)Nc1cccc([N+](=O)[O-])c1)c1ccc(C)cc1 -2.05%
C=CCNC(=O)/C(=C\c1cccc([N+](=O)[O-])c1)NC(=O)c1ccccc1 3.63%
O=C(Oc1ccc([N+](=O)[O-])cc1)c1ccc(Cl)c(S(=O)(=O)N2CCCCC2)c1 -9.96%
O=C(COc1cccc(F)c1)Oc1ccc(C(=O)c2ccccc2)cc1 5.19%
COC(=O)N/N=C/c1ccc(-c2ccc(Cl)c(Cl)c2)o1 -7.04%
O=[N+]([O-])c1ccc(N2CCN(S(=O)(=O)c3ccccc3)CC2)cc1N1CCc2ccccc2C1 1.38%
COc1cc(OC)cc(-c2nc3ccccc3c(=O)n2NC(=O)c2cccnc2Cl)c1 1.33%
CCOc1ccc(NC(=O)Nc2cc(C)ccc2OC)cc1 1.77%
Cc1ccc(OCC(=O)OC(C)CN(C)Cc2ccccc2)cc1 (stereo unspecified) -4.66%
O=C(CC1SC(=Nc2ccccc2)N(Cc2ccccn2)C1=O)Nc1cccc(Cl)c1 (stereo unspecified) -2.96%
CC1CN(C(=S)SCC(=O)c2ccccc2)CC(C)O1 (stereo unspecified) -1.6%
CC(=O)Nc1ccc(S(=O)(=O)NC(C)C(=O)OCC(=O)NC2CCCC2)cc1 (stereo unspecified) 11.3%
COc1ccc(C(C(=O)NC2CCCCC2)N(C(=O)CCl)c2ccccc2Cl)cc1 (stereo unspecified) 3.18%
CC(C)(C)NCCCOc1ccc(Cl)cc1C(C)(C)C -7.15%
CN(C)CCNC(CC(=O)Nc1ccc(Cl)c(Cl)c1)C(=O)O (stereo unspecified) -5.57%
Cc1ccc(C(=O)N2CC(=O)Nc3ccccc32)o1 -5.68%
CCc1ccc(C2C(C#N)=C(N)N(N(C)C)C3=C2C(=O)CCC3)s1 (stereo unspecified) -4.14%
O=C(/C=C/c1ccccc1)Nc1nnc(SCC(=O)c2ccc3ccccc3c2)s1 -9.23%
CC(C)COP(=O)(c1ccc(N(C)C)cc1)C(Nc1ccccc1)c1cccnc1 (stereo unspecified) 3.84%
Cc1cc(C(=O)COC(=O)CNC(=O)c2ccc(F)cc2)c(C)n1Cc1ccco1 3.46%
O=C1Nc2ccccc2C12Nc1ccccc1S2 (stereo unspecified) 6.08%
CN(c1nc2ccccc2n2c(-c3ccco3)nnc12)S(=O)(=O)c1ccccc1 3%
CCN1CCCC1CNc1ncnc2c1[nH]c1ccc(F)cc12 (stereo unspecified) 13.1%
COc1ccc(NC(=O)c2nc(-n3nc(C)cc3C)ccc2Cl)cc1Cl -4.22%
Cc1c(C(=O)Nc2cccc(-c3nnc4n3CCCCC4)c2)oc2ccccc12 -1.52%
COc1ccc(/C=C/C(=O)Nc2ccc3c(c2)OCCO3)cc1OC 12.7%
COC(=O)C(NC(=O)c1ccc(OC)cc1)(Nc1ncc(S(=O)(=O)c2ccc([N+](=O)[O-])cc2)s1)C(F)(F)F (stereo unspecified) -4.68%
COc1ccc(-c2nn(C)c(=O)c3ccccc23)cc1NC(=O)COc1ccccc1 2.22%
Cc1cc(Oc2ccc(Cl)cc2)nc(SCC(=O)c2ccccc2)n1 -1.42%
COc1ccc([N+](=O)[O-])cc1NC(=O)c1ccc(N(Cc2ccccc2C)S(C)(=O)=O)cc1 10.8%
CC(Sc1nc(-c2ccccc2)cc(C(F)(F)F)n1)C(=O)Nc1ccc2c(c1)OCO2 (stereo unspecified) 0.9%
COc1cc(C(=O)NNC(=O)c2ccc(S(=O)(=O)N3CCCCC3)cc2)cc(OC)c1OC 9.59%
O=C(Nc1ccc2c(c1)OCO2)c1ccc(N2C(=O)c3ccccc3C2=O)cc1 -3%
CCOC(=O)Cc1csc(NC(=O)CSc2ccc(Br)cc2)n1 6.81%
Cc1cc(C)nc(SC2CCCCC2NS(=O)(=O)c2ccc(Cl)cc2)n1 (stereo unspecified) -14.2%
Fc1ccc2[nH]c3c(N4CCSCC4)ncnc3c2c1 22.8%
O=C1CCCN1CCCNc1ncnc2c1[nH]c1ccccc12 22.8%
COc1ccccc1OCCC(=O)OCC(=O)NCc1ccccc1 -7.36%
COc1ccc(OC)c(/C=C/C(=O)OCC(=O)Nc2ccc3c(c2)OCCO3)c1 4.33%
COc1ccc(-c2cc(C(=O)NC(Cc3c[nH]c4ccccc34)C(=O)O)c(C)o2)cc1OC (stereo unspecified) 2.65%
CCOC(=O)/C(=N\Nc1cc(Cl)ccc1Cl)N1CCN(C)CC1 -4.67%
CC(=O)N/C(=C/c1ccc(OC(F)F)cc1)C(=O)O -1.23%
Cc1nc2ccccc2nc(C)c1=NOCc1ccc(Cl)cc1Cl 10.4%
CC(NC(=S)Nc1ccc(S(N)(=O)=O)cc1)c1ccc2c(c1)OCO2 (stereo unspecified) 4.43%
O=C(NNC(=S)Nc1ccc(Br)cc1Cl)c1ccco1 1.63%
COc1cc2c(cc1OC)C(=O)NCC(C)(C)O2 1.34%
O=C(Cc1cccs1)Nc1cccc(-c2nc3ccccc3[nH]2)c1 12.3%
COc1ccc(/C=C(\C#N)C(=O)NCCCn2ccnc2)cc1 8.04%
CSCCC(Nc1ccc(S(=O)(=O)N2CCOCC2)cc1[N+](=O)[O-])C(=O)OCC(=O)N(C(C)C)C(C)C (stereo unspecified) 0.86%
CCN(C(=O)COC(=O)c1cc(NS(=O)(=O)c2ccc(Cl)c([N+](=O)[O-])c2)ccc1O)C1CCCCC1 -12.1%
COc1ccc(NC(=O)COC(=O)c2ccc(NS(=O)(=O)/C=C/c3ccccc3)cc2)cc1 9.83%
CCCc1cc(=O)oc2c(C)c(O)c(CN3CCCCC3)cc12 -0.41%
CCN1CN(Cc2ccccc2)CNC1=S 3.98%
Cc1ccc(NC(=S)NC(=O)/C=C/c2ccc(Cl)cc2)cc1 -8.1%
CC(C)(C)NC(=O)COC(=O)c1cc(Br)ccc1Cl -2.97%
CSc1ccc(/C=N/NC(=O)c2cccc(Cl)c2)cc1 9.93%
Cc1ccc(-c2nc(-c3cccnc3)sc2CC(=O)Nc2ccc(C)c(Cl)c2)cc1 8.6%
COc1ccc(NS(=O)(=O)c2ccc(NC(=S)NC(=O)/C=C/c3ccc(C)cc3)cc2)nn1 7.84%
CCOc1ccc(S(=O)(=O)N(CC(=O)NCC(F)(F)F)Cc2ccco2)cc1 -7%
Cc1cc(C(=O)COc2ccccc2[N+](=O)[O-])c(C)n1-c1cccc(S(=O)(=O)N2CCOCC2)c1 -3.23%
COc1ccc(/C=N/OCC(=O)N(Cc2ccccc2)c2ccccc2C(=O)O)cc1 2.54%
CCCc1nc2c([nH]1)C(c1cccnc1)C(C#N)=C(N)O2 (stereo unspecified) 1.63%
O=C1C2C3C=CC(C4CC34)C2C(=O)N1c1nccs1 (stereo unspecified) -7.75%
CC(=O)NC1C(Oc2ccc(C)cc2)OC2COC(c3ccco3)OC2C1O (stereo unspecified) 11.3%
Cc1ccc(NC(=O)Cn2nc(C)c3ccccc3c2=O)c(C)c1 8.82%
CCOC(=O)c1c(NC(=S)NC(=O)/C=C/c2cccs2)sc(C)c1C -8.3%
CCCOC(=O)c1c(NC(=O)c2cnn3c2NC(c2ccccc2)CC3C(F)(F)F)sc2c1CCCC2 (stereo unspecified) -6.74%
Cc1nn(Cc2ccc(Cl)cc2)c(Cl)c1/C=N/NC(=O)c1cccnc1 10.9%
COC(=O)[C@H]1Cc2cnoc2C[C@]1(C)C(=O)O 13.5%
COc1ccc(CNC(=O)CN(Cc2ccc(Cl)cc2)S(C)(=O)=O)cc1 -0.09%
C=CCNC(=O)COC(=O)c1ccccc1C(=O)N(C)C1CCCCC1 -14.8%
O=C(CSC(=S)N1CCOCC1)c1ccccc1 5.48%
COC(C(=O)Nc1ccc(S(=O)(=O)Nc2ccc(C)c(C)c2)cc1)c1ccccc1 (stereo unspecified) 0.51%
O=C(NCCc1ccccc1)C1CCN(S(=O)(=O)c2ccc(Br)s2)CC1 -2.64%
CC(=O)c1c(C)[nH]c(C(=O)NCc2ccc(C)cc2)c1C -10.3%
Cc1ccc(S(=O)(=O)/N=S(\C)C(C)C)cc1 (stereo unspecified) 0.24%
O=[N+]([O-])c1ccccc1SNc1ccccn1 0.95%
CC1(C)CC(=O)C/C(=N\NC(=O)c2cccs2)C1 9.6%
Cc1ccc(C(=O)NC(=S)Nc2ccc3[nH]c(=O)[nH]c3c2)cc1C -6.84%
NS(=O)(=O)c1ccc(NC(=O)COC(=O)C2(c3ccc(F)cc3)CCCC2)cc1 10.9%

inhibition, active:
CCc1ccc2c(c1)C1(NN=C(c3ccccc3)S1)C(=O)N2 (stereo unspecified) 28.2%
O=C(/C=C/Sc1ncn[nH]1)c1ccc(Cl)cc1 36.3%
COc1ccc(NC(=O)/C(Cl)=C(/Cl)S(=O)Cc2ccc(C)cc2)cn1 (stereo unspecified) 105%
N#Cc1cccc(NC(=O)COC(=O)c2ccccc2C(=O)c2ccc(Cl)c([N+](=O)[O-])c2)c1 68.1%
COC(=O)Cc1cc(=O)oc2c(C)c(O)ccc12 39.2%
COc1ccccc1N1N=C(c2cccs2)CC1c1ccccc1 (stereo unspecified) 32.5%
Fc1ccc2[nH]c3c(N4CCN(Cc5ccc6c(c5)OCO6)CC4)ncnc3c2c1 44.8%
Cn1c(-c2ccco2)nc2cc3ccccc3cc21 29.7%
CC1=C/C(=N\OS(=O)(=O)c2ccccc2)C=CC1=O 53.5%
c1ccc2[nH]c(-c3nc4ccccc4[nH]3)nc2c1 35.5%
